Among all 39,000 compounds or so, about 3,300 (8.5%) were called active. The sample as a whole holds a higher share of actives than the screen did.
These molecules were tested on HepG2 (assay: cytotoxicity call (relative viability < 0.9)). Conditions: 10 µM.

| SMILES | cytotoxicity call |
| --- | --- |
| C=C1COC(=O)[C@@H]2[C@@H](CO)[C@@H](O)C[C@H]12 | inactive |
| C[C@@H]1CCCCO[C@@H](CN(C)C(=O)C2CCCCC2)[C@@H](C)CN([C@H](C)CO)C(=O)c2cc(NC(=O)Nc3ccc(C(F)(F)F)cc3)ccc2O1 | inactive |
| Cc1noc(C)c1S(=O)(=O)Nc1ccc2c(c1)C(=O)N([C@H](C)CO)C[C@H](C)[C@@H](CN(C)S(=O)(=O)c1ccc(Cl)cc1)O2 | inactive |
| C[C@@H]1CCCCO[C@H](CN(C)S(=O)(=O)c2ccc(F)cc2)[C@@H](C)CN([C@@H](C)CO)C(=O)c2cc(NC(=O)Cc3ccccc3)ccc2O1 | active |
| Cc1ccc(-c2ccc3c(c2)O[C@@H](CN(C)C(=O)Nc2ccc(C(F)(F)F)cc2)[C@@H](C)CN([C@@H](C)CO)S3(=O)=O)cc1 | inactive |
| Cc1ccc(S(=O)(=O)Nc2ccc3c(c2)C(=O)N([C@H](C)CO)C[C@H](C)[C@@H](CN(C)C(=O)Nc2ccc4c(c2)OCO4)OCCCC[C@H](C)O3)cc1 | inactive |
| COc1ccc(NC(=O)Nc2ccc3c(c2)C(=O)N([C@@H](C)CO)C[C@H](C)[C@@H](CN(C)Cc2ccc(Cl)c(Cl)c2)O3)cc1 | inactive |
| C[C@H]1CN([C@@H](C)CO)C(=O)Cc2cc(NC(=O)Nc3cccc4ccccc34)ccc2O[C@H]1CN(C)Cc1ccc2c(c1)OCO2 | inactive |
| COc1ccc(S(=O)(=O)Nc2ccc3c(c2)C(=O)N([C@H](C)CO)C[C@@H](C)[C@@H](CN(C)Cc2ccc(C(F)(F)F)cc2)OCCCC[C@H](C)O3)cc1 | inactive |
| C[C@@H]1CN([C@H](C)CO)C(=O)Cc2cc(NC(=O)Nc3ccc(C(F)(F)F)cc3)ccc2O[C@@H]1CN(C)CC1CCCCC1 | active |
| C[C@H]1CN([C@@H](C)CO)C(=O)c2cc(NS(=O)(=O)c3cn(C)cn3)ccc2O[C@@H]1CN(C)CC1CCCCC1 | inactive |
| Cc1noc(C)c1S(=O)(=O)N(C)C[C@@H]1Oc2ccc(NC(=O)NC(C)C)cc2CC(=O)N([C@@H](C)CO)C[C@H]1C | inactive |
| COc1ccc(S(=O)(=O)Nc2ccc3c(c2)C(=O)N([C@H](C)CO)C[C@H](C)[C@H](CN(C)C(=O)Nc2c(C)noc2C)OCCCC[C@@H](C)O3)cc1 | inactive |
| COc1cc2c(cc1O)[C@H](c1ccc(CN3CCCC3)cc1)N(Cc1cc3c(cc1Br)OCO3)CC2 | inactive |
| C[C@H](CO)N1C[C@H](C)[C@H](CN(C)Cc2ccc(C(=O)Nc3ccccc3N)cc2)Oc2ccc(NC(=O)Nc3cccc4ccccc34)cc2C1=O | active |
| COCc1cc(C)nc(N)c1C#N | inactive |
| C[C@@H]1CN([C@@H](C)CO)C(=O)Cc2cc(NC(=O)Nc3cccc4ccccc34)ccc2O[C@H]1CN(C)Cc1ccc(C(F)(F)F)cc1 | inactive |
| CC(C)(C)[S@@](=O)N1Cc2cc(C(=O)NCc3ccc4c(c3)OCO4)nc(-c3cccc(-c4ccncc4)c3)c2[C@H]1CCO | inactive |
| Cc1ccc(S(=O)(=O)N(C)C[C@H]2OCCCC[C@H](C)Oc3ccc(NS(=O)(=O)c4ccc(F)cc4)cc3C(=O)N([C@@H](C)CO)C[C@H]2C)cc1 | inactive |
| C[C@@H]1CN([C@H](C)CO)C(=O)c2cc(NC(=O)c3ccccc3)ccc2O[C@@H](C)CCCCO[C@H]1CN(C)S(=O)(=O)c1cccs1 | active |

| SMILES | cytotoxicity call |
| --- | --- |
| C=C1CC2C3C=C(C)C4=CC(=O)CCC4(C)C3CCC2(C)C1(OC(C)=O)C(C)=O (stereo not given) | inactive |
| C[C@@H]1CN([C@@H](C)CO)C(=O)Cc2cc(NC(=O)NC3CCCCC3)ccc2O[C@H]1CN(C)Cc1ccc(Oc2ccccc2)cc1 | inactive |
| Cc1noc(C)c1S(=O)(=O)Nc1ccc2c(c1)C(=O)N([C@H](C)CO)C[C@@H](C)[C@@H](CN(C)C(=O)Nc1ccc(C(F)(F)F)cc1)OCCCC[C@@H](C)O2 | active |
| C[C@H](CO)N1C[C@H](C)[C@@H](CN(C)Cc2ccccc2)Oc2ccc(NS(=O)(=O)c3cn(C)cn3)cc2C1=O | inactive |
| CC(C)(Sc1cc(C(C)(C)C)c(O)c(C(C)(C)C)c1)Sc1cc(C(C)(C)C)c(OC(=O)CCC(=O)O)c(C(C)(C)C)c1 | inactive |
| C[C@H]1CN([C@@H](C)CO)C(=O)c2cc(NC(=O)Cn3cnnn3)ccc2O[C@@H]1CN(C)S(=O)(=O)c1ccc(F)cc1 | inactive |
| C[C@H](CO)N1C[C@H](C)[C@@H](CN(C)S(=O)(=O)c2ccc(Cl)cc2)OCCCC[C@H](C)Oc2ccc(NC(=O)Nc3ccc4c(c3)OCO4)cc2C1=O | inactive |
| COc1ccc(S(=O)(=O)Nc2ccc3c(c2)C(=O)N([C@@H](C)CO)C[C@@H](C)[C@H](CN(C)C(=O)c2ccccc2)OCCCC[C@H](C)O3)cc1 | inactive |
| C[C@@H]1CN([C@H](C)CO)C(=O)Cc2cc(NC(=O)NC3CCCCC3)ccc2O[C@@H]1CN(C)Cc1ccc(C(=O)Nc2ccccc2N)cc1 | active |
| CCCNC(=O)N1C[C@H](O)COC[C@@H]2O[C@@H](CC(=O)N3CCOCC3)CC[C@H]21 | inactive |
| C[C@@H]1CCCCO[C@H](CN(C)C(=O)Nc2ccc3c(c2)OCO3)[C@H](C)CN([C@@H](C)CO)C(=O)c2cc(NS(=O)(=O)c3ccc(Cl)cc3)ccc2O1 | inactive |
| C[C@@H]1CN([C@H](C)CO)C(=O)Cc2cc(NC(=O)Cn3cnnn3)ccc2O[C@H]1CN(C)Cc1ccc(Oc2ccccc2)cc1 | inactive |
| CCS(=O)(=O)NCC[C@H]1CC[C@H](NC(=O)Cc2ccccn2)[C@@H](CO)O1 | inactive |
| COc1ccc(NC(=O)Nc2ccc3c(c2)C(=O)N([C@H](C)CO)C[C@H](C)[C@@H](CN(C)CC2CCCCC2)OCCCC[C@H](C)O3)cc1 | inactive |
| C[C@@H]1CN([C@@H](C)CO)C(=O)c2cc(NS(=O)(=O)c3ccc(Cl)cc3)ccc2O[C@@H]1CN(C)Cc1ccc(-c2ccccc2)cc1 | active |
| CC1(C)OC(=O)C2(C(=O)O1)[C@@H](c1ccc(-c3ccc(C(F)(F)F)cc3)cc1)CC(=O)C[C@H]2c1ccccc1 | inactive |
| C[C@@H]1CCCCO[C@@H](CN(C)Cc2ccc3c(c2)OCO3)[C@@H](C)CN([C@@H](C)CO)C(=O)c2cc(NC(=O)Nc3ccc(C(F)(F)F)cc3)ccc2O1 | active |
| C[C@@H]1CN([C@H](C)CO)C(=O)Cc2cc(NC(=O)Cc3cn(C)c4ccccc34)ccc2O[C@H]1CN(C)Cc1ccc(-c2ccccc2)cc1 | active |
| CO[C@H](CN(C)S(=O)(=O)c1cn(C)cn1)[C@@H](C)CN(C(=O)Nc1ccc(C(F)(F)F)cc1)[C@@H](C)CO | inactive |
| C[C@@H]1CCCCO[C@@H](CN(C)Cc2ccccc2)[C@H](C)CN([C@H](C)CO)C(=O)c2cc(NC(=O)Nc3ccc4c(c3)OCO4)ccc2O1 | inactive |

| SMILES | cytotoxicity call |
| --- | --- |
| C[C@@H]1CCCCO[C@H](CN(C)S(=O)(=O)c2cccs2)[C@H](C)CN([C@@H](C)CO)C(=O)c2cc(NS(=O)(=O)c3ccc(Cl)cc3)ccc2O1 | active |
| CC(C)NC(=O)Nc1ccc2c(c1)C(=O)N([C@H](C)CO)C[C@@H](C)[C@@H](CN(C)Cc1ccc(-c3ccccc3)cc1)O2 | inactive |
| O=C(OCC(O)CO)c1ccccc1Nc1ccnc2cc(Cl)ccc12 (stereo not given) | inactive |
| C[C@@H]1CN([C@@H](C)CO)C(=O)c2cc(NC(=O)Nc3ccc(C(F)(F)F)cc3)ccc2O[C@@H](C)CCCCO[C@H]1CN(C)S(=O)(=O)c1ccc(F)cc1 | inactive |
| CC(C)NC(=O)N(C)C[C@H]1Oc2ccc(NS(=O)(=O)c3ccc(F)cc3)cc2C(=O)N([C@@H](C)CO)C[C@H]1C | inactive |
| CCO[C@@H]1OC(C(=O)N2CCN(Cc3ccc4c(c3)OCO4)CC2)=C[C@H](c2ccc3c(c2)OCO3)[C@H]1CCCO | inactive |
| COc1ccc(S(=O)(=O)N(C)C[C@@H]2OCc3cnnn3CCCC(=O)N([C@H](C)CO)C[C@@H]2C)cc1 | inactive |
| COc1ccc(NC(=O)N2CCCCN3[C@H](COCCN(C)C)[C@H](c4ccc(C#Cc5ccccc5)cc4)[C@@H]3C2)cc1 | active |
| C[C@H](CO)N1C[C@H](C)[C@@H](CN(C)C(=O)Nc2cccc3ccccc23)OCCCC[C@H](C)Oc2ccc(NC(=O)Cc3ccccc3)cc2C1=O | inactive |
| C[C@@H]1CN([C@H](C)CO)C(=O)c2cc(NS(=O)(=O)c3ccc(Cl)cc3)ccc2O[C@@H](C)CCCCO[C@@H]1CN(C)Cc1ccc2c(c1)OCO2 | inactive |
| COc1ccc(S(=O)(=O)Nc2ccc3c(c2)C(=O)N([C@@H](C)CO)C[C@H](C)[C@@H](CN(C)C(=O)Nc2ccc4c(c2)OCO4)OCCCC[C@@H](C)O3)cc1 | inactive |
| C[C@@H]1CN([C@H](C)CO)C(=O)Cc2cc(NC(=O)Nc3ccc(C(F)(F)F)cc3)ccc2O[C@H]1CN(C)Cc1ccncc1 | inactive |
| C[C@@H]1CN([C@H](C)CO)C(=O)c2cc(NC(=O)Cc3cn(C)c4ccccc34)ccc2O[C@H]1CN(C)Cc1ccc(C(F)(F)F)cc1 | inactive |
| CC(C)NC(=O)Nc1ccc2c(c1)C(=O)N([C@H](C)CO)C[C@@H](C)[C@H](CN(C)CC1CCCCC1)OCCCC[C@H](C)O2 | inactive |
| CNC(=O)Cn1c(=O)c2c(OC)ccnc2n(C)c1=O | inactive |
| C[C@@H]1CN([C@H](C)CO)C(=O)Cc2cc(NC(=O)Nc3cccc4ccccc34)ccc2O[C@H]1CN(C)C(=O)Nc1ccc(C(F)(F)F)cc1 | inactive |
| O=C(N[C@@H]1CC[C@H](CCNS(=O)(=O)c2ccc(F)cc2)O[C@@H]1CO)C1CC1 | inactive |
| COc1ccccc1Nc1nc(-c2ccc(Cl)cc2)cs1 | inactive |
| COc1ccc(NC(=O)Nc2ccc3c(c2)C(=O)N([C@@H](C)CO)C[C@@H](C)[C@@H](CN(C)C(=O)Cc2ccccc2)OCCCC[C@H](C)O3)cc1 | inactive |
| Cc1ccccc1S(=O)(=O)N1C[C@@H](O)COC[C@@H]2O[C@@H](CC(=O)N3CCOCC3)CC[C@H]21 | inactive |

Reference: the antibiotic and cytotoxicity screens of Wong et al. (2023)
